Values joined by “and” are separate entries in the source; they are usually repeats but may differ in a detail not shown here. Equal values may be shown once. Among all 5,500 compounds or so, about 2,000 (36%) were called active. About 18% were inconclusive and are not listed. Cut-off read from the data, not from the text of the source: active = normalized growth mostly below about 0.91 (no sharp cut-off); inconclusive = no clear call, values can overlap the other calls; inactive = mostly above about 0.92. Some of the results follow.
Test: chemical genetic growth profiling, strain panel (AID 1159580);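 note: tested at 20 µM; growth read once vehicle control cultures reached saturation at 30 °C; 1 = growth at the plate median or of vehicle wells; lower values mean less growth of the strain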
Conditions: growth OD

Measured: normalized growth

CC(=O)Nc1ccc(S(=O)(=O)Nc2ccc([N+](=O)[O-])cc2)cc1
inactive: S. cerevisiae deletion strains, locus YAL013W, strain DEP1, stronger effect = lower value 1.01 | S. cerevisiae deletion strains, locus YBR021W, strain FUR4, stronger effect = lower value 0.97 | S. cerevisiae deletion strains, locus YBR229C, strain ROT2, stronger effect = lower value 1.01 | S. cerevisiae deletion strains, locus YCL029C, strain bik1, stronger effect = lower value 1.01 | S. cerevisiae deletion strains, locus YDL035C, strain GPR1, stronger effect = lower value 1.01 | S. cerevisiae deletion strains, locus YDL074C, strain BRE1, stronger effect = lower value 0.986 | S. cerevisiae deletion strains, locus YDL101C, strain DUN1, stronger effect = lower value 1 | S. cerevisiae deletion strains, locus YDL134C, strain PPH21, stronger effect = lower value 1 | S. cerevisiae deletion strains, locus YDL185W, strain tfp1, stronger effect = lower value 0.999 | S. cerevisiae deletion strains, locus YDL192W, strain arf1, stronger effect = lower value 1.01 | S. cerevisiae deletion strains, locus YDR101C, strain arx1, stronger effect = lower value 0.99 | S. cerevisiae deletion strains, locus YDR150W, strain NUM1, stronger effect = lower value 1.02 | S. cerevisiae deletion strains, locus YDR162C, strain NBP2, stronger effect = lower value 1.01 | S. cerevisiae deletion strains, locus YDR318W, strain mcm21, stronger effect = lower value 0.991 | S. cerevisiae deletion strains, locus YDR388W, stronger effect = lower value 0.999 | S. cerevisiae deletion strains, locus YDR502C, strain sam2, stronger effect = lower value 1 | S. cerevisiae deletion strains, locus YEL061C, strain CIN8, stronger effect = lower value 1.01 | S. cerevisiae deletion strains, locus YER110C, stronger effect = lower value 0.997 | S. cerevisiae deletion strains, locus YER155C, strain BEM2, stronger effect = lower value 1 | S. cerevisiae deletion strains, locus YER167W, strain BCK2, stronger effect = lower value 1.01 | S. cerevisiae deletion strains, locus YGL078C, strain dbp3, stronger effect = lower value 1 | S. cerevisiae deletion strains, locus YGL086W, strain mad1, stronger effect = lower value 1 | S. cerevisiae deletion strains, locus YGL248W, strain PDE1, stronger effect = lower value 1 | S. cerevisiae deletion strains, locus YGR078C, strain PAC10, stronger effect = lower value 0.995 | S. cerevisiae deletion strains, locus YGR135W, strain pre9, stronger effect = lower value 0.996 | S. cerevisiae deletion strains, locus YGR229C, strain SMI1, stronger effect = lower value 1.01 | S. cerevisiae deletion strains, locus YGR252W, strain gcn5, stronger effect = lower value 0.955 | S. cerevisiae deletion strains, locus YHR030C, strain SLT2, stronger effect = lower value 1.01 and 1 | S. cerevisiae deletion strains, locus YHR079C, strain IRE1 (second series), stronger effect = lower value 0.997 | S. cerevisiae deletion strains, locus YHR079C, strain IRE1, stronger effect = lower value 0.984 | S. cerevisiae deletion strains, locus YHR094C, strain hxt1, stronger effect = lower value 1 | S. cerevisiae deletion strains, locus YHR129C, strain ARP1, stronger effect = lower value 1 | S. cerevisiae deletion strains, locus YHR200W, strain rpn10, stronger effect = lower value 0.992 | S. cerevisiae deletion strains, locus YIL066C, strain RNR3, stronger effect = lower value 1.02 | S. cerevisiae deletion strains, locus YIL073C, strain SPO22, stronger effect = lower value 1.05 | S. cerevisiae deletion strains, locus YIL125W, strain kgd1, stronger effect = lower value 0.996 | S. cerevisiae deletion strains, locus YIR030C, strain dcg1, stronger effect = lower value 1.01 | S. cerevisiae deletion strains, locus YJL095W, strain BCK1, stronger effect = lower value 0.994 and 0.998 | S. cerevisiae deletion strains, locus YJL134W, strain LCB3, stronger effect = lower value 1.01 | S. cerevisiae deletion strains, locus YJL168C, strain set2, stronger effect = lower value 0.989 | S. cerevisiae deletion strains, locus YJL187C, strain SWE1 (second series), stronger effect = lower value 1.01 | S. cerevisiae deletion strains, locus YJR043C, strain POL32, stronger effect = lower value 0.995 | S. cerevisiae deletion strains, locus YJR066W, strain TOR1, stronger effect = lower value 0.93 | S. cerevisiae deletion strains, locus YJR075W, strain HOC1, stronger effect = lower value 1.01 | S. cerevisiae deletion strains, locus YKL009W, strain mrt4, stronger effect = lower value 1.09 | S. cerevisiae deletion strains, locus YKL068W, stronger effect = lower value 1 | S. cerevisiae deletion strains, locus YKL085W, strain MDH1 (second series), stronger effect = lower value 1.01 | S. cerevisiae deletion strains, locus YKL085W, strain MDH1, stronger effect = lower value 1.01 | S. cerevisiae deletion strains, locus YKL190W, strain CNB1, stronger effect = lower value 1.01 | S. cerevisiae deletion strains, locus YKR001C, strain vps1, stronger effect = lower value 1.01 | S. cerevisiae deletion strains, locus YLR039C, strain RIC1, stronger effect = lower value 1.04 | S. cerevisiae deletion strains, locus YLR058C, strain SHM2, stronger effect = lower value 1.01 | S. cerevisiae deletion strains, locus YLR102C, strain apc9, stronger effect = lower value 0.994 | S. cerevisiae deletion strains, locus YLR113W, strain HOG1, stronger effect = lower value 0.969 | S. cerevisiae deletion strains, locus YLR262C, strain YPT6, stronger effect = lower value 1.04 | S. cerevisiae deletion strains, locus YLR268W, strain sec22, stronger effect = lower value 0.993 | S. cerevisiae deletion strains, locus YLR330W, strain CHS5, stronger effect = lower value 1.01 | S. cerevisiae deletion strains, locus YLR342W, strain FKS1 (second series), stronger effect = lower value 0.995 | S. cerevisiae deletion strains, locus YLR371W, strain rom2, stronger effect = lower value 0.994 | S. cerevisiae deletion strains, locus YLR418C, strain cdc73, stronger effect = lower value 0.949 | S. cerevisiae deletion strains, locus YML016C, strain PPZ1, stronger effect = lower value 1.01 | S. cerevisiae deletion strains, locus YML032C, strain rad52, stronger effect = lower value 0.987 | S. cerevisiae deletion strains, locus YML124C, strain tub3, stronger effect = lower value 1 | S. cerevisiae deletion strains, locus YMR078C, strain ctf18, stronger effect = lower value 0.993 | S. cerevisiae deletion strains, locus YMR223W, strain ubp8, stronger effect = lower value 1 | S. cerevisiae deletion strains, locus YMR263W, strain SAP30, stronger effect = lower value 1.01 | S. cerevisiae deletion strains, locus YMR307W, strain GAS1, stronger effect = lower value 0.989 | S. cerevisiae deletion strains, locus YNL067W, strain RPL9B, stronger effect = lower value 1.01 | S. cerevisiae deletion strains, locus YNL128W, strain TEP1, stronger effect = lower value 1.01 | S. cerevisiae deletion strains, locus YNL153C, strain GIM3, stronger effect = lower value 0.995 | S. cerevisiae deletion strains, locus YNL183C, strain NPR1, stronger effect = lower value 0.941 | S. cerevisiae deletion strains, locus YNL233W, strain BNI4, stronger effect = lower value 1 | S. cerevisiae deletion strains, locus YNL250W, strain rad50, stronger effect = lower value 0.996 | S. cerevisiae deletion strains, locus YNL271C, strain bni1, stronger effect = lower value 1 | S. cerevisiae deletion strains, locus YNL298W, strain CLA4, stronger effect = lower value 1 | S. cerevisiae deletion strains, locus YNL307C, strain MCK1, stronger effect = lower value 1 | S. cerevisiae deletion strains, locus YNL322C, strain KRE1, stronger effect = lower value 1 | S. cerevisiae deletion strains, locus YNR052C, strain pop2, stronger effect = lower value 1 | S. cerevisiae deletion strains, locus YOL006C, strain TOP1, stronger effect = lower value 0.975 | S. cerevisiae deletion strains, locus YOL012C, strain htz1 1.05 | S. cerevisiae deletion strains, locus YOL147C, strain pex11, stronger effect = lower value 0.996 | S. cerevisiae deletion strains, locus YOR061W, strain CKA2, stronger effect = lower value 1.01 | S. cerevisiae deletion strains, locus YOR069W, strain VPS5, stronger effect = lower value 1 | S. cerevisiae deletion strains, locus YOR136W, strain idh2, stronger effect = lower value 0.998 | S. cerevisiae deletion strains, locus YOR144C, strain elg1, stronger effect = lower value 0.997 | S. cerevisiae deletion strains, locus YOR184W, strain ser1, stronger effect = lower value 1 | S. cerevisiae deletion strains, locus YOR231W, strain MKK1, stronger effect = lower value 0.989 | S. cerevisiae deletion strains, locus YOR316C, strain cot1, stronger effect = lower value 1 | S. cerevisiae deletion strains, locus YPL055C, strain LGE1, stronger effect = lower value 1.03 | S. cerevisiae deletion strains, locus YPL241C, strain CIN2, stronger effect = lower value 1.01 | S. cerevisiae deletion strains, locus YPL256C, strain CLN2, stronger effect = lower value 0.989 | S. cerevisiae deletion strains, locus YPR119W, strain clb2, stronger effect = lower value 0.998 | S. cerevisiae deletion strains, locus YPR141C, strain kar3, stronger effect = lower value 1 | S. cerevisiae deletion strains, locus YPR163C, strain tif3, stronger effect = lower value 1.01 | S. cerevisiae deletion strains, locus YPR167C, strain met16, stronger effect = lower value 0.992 | S. cerevisiae deletion strains, strain wtn01, stronger effect = lower value 0.988 | S. cerevisiae strains, strain wild type, stronger effect = lower value 1.01

From PubChem BioAssay AID1159580 (chemical genetic matrix, 2015)
